# Screening results as filed in PubChem BioAssay.
# A selection: hits, their analogues and other compounds. The true share with any hit is near 2.3%.
# ELG1 DNA repair – blocks ELG1-dependent DNA repair in HEK293T cells. hit rate 2.3% among 330,000. Potency, µM (highest dose often 46.1 µM), inactives show at the highest dose activity change, negative = inhibition, actives largely listed as inhibitors. HEK293T ELG1-luciferase reporter, luminescence, 16 h; DNA damage induced by 5-fluorouridine; also: potency is read from the fitted curve at half-maximal effect; % is scaled to controls: 0 for no effect and ±100 for the full control effect; nearly all actives have a fitted effect of over 55% in size
#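 HEK293T cells expressing luciferase-tagged ELG1 (2,000/well) received 5-Fluorouridine plus compound or DMSO for 16 hr at 37 °C. Luciferase was read by ONE-Glo luminescence after 30 min at room temperature.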
# TRPV1 ag – agonists of human vanilloid receptor 1 (TRPV1). activation, % at 8.33 µM. TRPV1-expressing cells, Fluo-8 calcium influx, agonist mode. hit rate 0.19% among 320,000. Q8NER1; in the data active = activation above about 80%; inconclusive = between about 30% and that limit; also: 0% is about no effect
#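 TRPV1-expressing cells were cultured overnight at 35.5C and loaded with Fluo-8 calcium dye for 40 to 90 min at room temperature. After a 10 s baseline, compound was added and calcium influx was read kinetically for 3 min (ex 480/em 520 nm).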
# TRPV1 potentiator – potentiators of human vanilloid receptor 1 (TRPV1). Q8NER1. TRPV1-expressing cells, Fluo-8 calcium influx, capsaicin EC20 potentiation. potentiation, % at 8.33 µM. hit rate 0.02% among 320,000; in the data active = potentiation above about 80%; inconclusive = between about 30% and that limit; also: 0% is about no effect
#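 TRPV1-expressing cells were cultured overnight at 35.5C and loaded with Fluo-8 calcium dye for 40 to 90 min at room temperature. After a 10 s baseline, compound was added and calcium influx was read kinetically for 3 min (ex 480/em 520 nm).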
# Giardia kill – kills Giardia lamblia. hit rate 0.15% among 340,000. AID 540267. activity change, % at 7.66 µM, hits read low. Giardia lamblia trophozoite viability; in the data active = activity change below about -80%; inconclusive = between about -30% and that limit;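 also: parasites exposed to compound for two days anaerobically before the ATP read; % is scaled to controls: 0 for no effect and ±100 for the full control effect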
#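 Anaerobic 48 hrs incubation at 37 deg C of 100 trophozoites/well with test compounds; ATPLite 1-Step luminescence, 15-30 min RT, reports cellular ATP as viability.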
# FUS yeast rescue – suppressors of FUS proteinopathy in yeast; S. cerevisiae FUS-expressing, growth rescue, OD600, 24 h; Potency, µM (highest dose often 76.6 µM), hits mostly activators; hit rate 0.24% among 390,000;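 also: potency is read from the fitted curve at half-maximal effect; plate controls were DMSO vehicle for no effect and reference control for full effect; nearly all actives have a fitted effect of over 55% in size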
#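 FUS-expressing yeast, raffinose-pregrown, induced in 2% galactose minimal medium at OD 0.005; compounds in a dilution series, 24hr at 30C. Growth restoration read as absorbance at 600 nm. CP55940 positive control, DMSO negative.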
# * marks the source's active call; other numbers are inactive results; i = inactive; ? = inconclusive; · = no result shown. Unless noted, calls follow the shape of the dose curve; as a rule, active = well fitted curve in the direction sought with a large enough effect; inconclusive = small, poorly fitted or top-dose-only effect, or another doubt; inactive = no such curve, though single readings can be large; an effect the other way counts as inactive or inconclusive.
SMILES,ELG1 DNA repair,TRPV1 ag,TRPV1 potentiator,Giardia kill,FUS yeast rescue
COc1ccccc1C1c2[nH]c3ccccc3c2C[C@H]2C(=O)N(C3CCN(Cc4ccccc4)CC3)CC(=O)N12 (some centres not stated),23µM*,-4,24,4,i
Cc1ccc(CSCCC(=O)N2CCN(c3cc(C)ccc3C)CC2)cc1,·,·,·,·,i
COc1ccc(NC(=O)CNC(=O)Cn2c(C)cc3ccccc3c2=O)cc1OC,8.2µM*,1,1,10,i
Cc1ccc(NC(=O)N2CCOCC2)c(C)c1,7%,-1,-17,-8,i
COc1ccc(CC(=O)Nc2cccc(SC)c2)cc1OC,5.2µM*,101*,-8,-1,i
S=C(NCc1ccccc1)Nc1cccc2cnccc12,2.1µM*,0,-23,-1,i
CCn1c(SCC(=O)N2c3ccccc3CCc3ccccc32)nc2c1c(=O)n(C)c(=O)n2C,·,·,·,25,i
Cn1ccnc1C(=O)c1cc(SCC(=O)NC2CC2)nc2ccccc12,?,-5,10,7,i
Cc1ccc(NC2=C(c3ccc(C(F)(F)F)cc3)C(=O)c3ccccc32)cc1C,·,·,·,·,i
CCNC(=S)N1CCN(c2nc(CC)nc3sc4c(c23)CCCC4)CC1,?,83*,5,9,i
CCOC(=O)c1c(C)n(C)c2ccc(OCC(O)CN(CC)CC)cc12 (configuration not stated),5%,1,3,0,i
CCOC(=O)c1c(-c2ccc(C)cc2)csc1NC(=O)c1cc(=O)c2cc(C)ccc2o1,·,·,·,·,i
Cc1cc(C)c(NC(=O)COC(=O)c2cccc3c2C(=O)c2ccccc2C3=O)c(C)c1,13µM*,0,18,6,·
COc1ccc(S(=O)(=O)N2CCc3ccccc32)cc1C(=O)NCCc1ccccn1,18µM*,-4,-1,4,i
CCc1nnc(NC(=O)C2Cc3ccccc3CN2S(=O)(=O)c2cccs2)s1 (configuration not stated),?,-1,0,1,i
COc1ccc(-c2csc3ncnc(N4CCN(C(=O)c5ccco5)CC4)c23)cc1,7.3µM*,2,-37,4,i
CCCCC(=O)N/N=C/c1ccc(Sc2cccc3cccnc23)o1,?,7,-8,-3,i
COc1ccc(CN2CCN(C(=O)CCC(=O)Nc3nnc(C(F)(F)F)s3)CC2)cc1F,16%,18,16,24,i
O=S(=O)(c1ccc(-n2cnnn2)cc1)N1CCN(c2cccc(C(F)(F)F)c2)CC1,·,·,·,·,i
CCOc1cc(CNC(=O)CCCn2c(=O)c3cccn3c3cccnc32)cc(OCC)c1OCC,16µM*,0,-6,-22,i
NC(=O)c1c(NC(=O)c2ccc([N+](=O)[O-])o2)sc2c1CCCC2,-7%,-5,-13,-91*,i
O=C(Cc1ccc([N+](=O)[O-])cc1)Nc1ccc(Cl)cc1,0%,26,-22,-18,i
CCOc1ccc(C2c3c(oc4ccc(C)cc4c3=O)C(=O)N2CCCN(C)C)cc1 (configuration not stated),·,·,·,·,i
O=C(Nc1nc2c(Cl)cccc2s1)c1ccc(Br)o1,16%,-2,25,-5,i
COc1ccc(C)cc1NS(=O)(=O)c1cnc(N)nc1,·,·,·,·,i
SMILES,ELG1 DNA repair,TRPV1 ag,TRPV1 potentiator,Giardia kill,FUS yeast rescue
Cc1cccc(C(=O)NC2(C(F)(F)F)N=C(c3ccccc3)N(Cc3ccccc3)C2=O)c1 (configuration not stated),·,·,·,·,i
CC(C)OC(=O)CC(=O)c1sc2nc3c(cc2c1N)CN(C)CC3,12%,0,5,-11,13µM*
COc1ccc(-c2nc(CS(=O)CC(=O)NCc3ccccc3Cl)c(C)o2)cc1OC (configuration not stated),·,·,·,·,i
CCOC(=O)/C=C/C(=O)Nc1ccc(-c2nnc3n2CCCCC3)cc1,0%,-3,6,4,i
CCOc1ccc(C(=O)Cn2c(=O)n3nc(CCn4nc(C)cc4C)nc3c3cc(OC)c(OC)cc32)cc1,·,·,·,·,i
CC(C)N1C(=O)C(Cc2nc3ccccc3c(=O)n2-c2ccccc2)c2ccccc21 (configuration not stated),-2%,-2,-5,-11,?
CN(C)S(=O)(=O)c1cccc(NC(=O)c2ccccc2OCc2ccc(F)cc2)c1,21µM*,5,6,-4,i
COc1ccc(C(=O)Nc2ccc3oc(-c4cccnc4)nc3c2)cc1OC,?,6,1,0,i
O=C(OCC(=O)c1c[nH]c2ccccc12)c1ccco1,?,19,-10,-22,i
COc1ccccc1N=NNc1ccccc1OC,·,·,·,·,i
CCn1c(SCC(=O)N2CCN(c3ccccc3)CC2)nc2c(c1=O)SC(C)C2 (configuration not stated),23µM*,1,1,3,i
O=C(Nc1nc2c(Cl)cccc2s1)c1ccc([N+](=O)[O-])o1,?,1,4,-101*,i
CC(=O)c1sc(-c2ccccc2)cc1NS(=O)(=O)c1ccccc1,3%,-3,0,-1,i
Oc1c(C(Nc2cccc(C(F)(F)F)c2)c2ccncc2)ccc2cccnc12 (configuration not stated),?,?,-16,7,?
Cc1ccc(CNc2ccc(-c3nc(C(C)C)no3)cc2[N+](=O)[O-])cc1,·,·,·,·,i
